Compounds with a hit are over-represented: about 3.8% of the library has one in this group of screens.
Mdm2-MdmX inh = disrupts the human Mdm2-MdmX interaction. SaOS-2 split-luciferase Mdm2/MdmX complementation, luminescence. inhibition, % at 8 µM. 330,000 tested, 3% active. AID 485346;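 active means inhibition of at least 50% at 8 µM in the primary screen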
697 NFkB inh = inhibitors of the PMA/ionomycin-induced NF-kB reporter in 697 B cells | 697 B-cell NF-kB luciferase reporter, 16 h | inhibition, % at 4 µM | 330,000 tested, 0.33% active | AID 435022; in the data active means inhibition above about 35%
Bfl-1 A1 inh = inhibitors of the anti-apoptotic protein A1, read as caspase activation; MEF A1-2A-BIM cells, Caspase-Glo 3/7 luminescence, 3 h; percent of clofoctol response, vehicle zero; 330,000 tested, 0.066% active; caspase activation, % (test concentration not listed);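 active means over half of replicate activation scores above 10%, or exactly half above 10 with the replicate mean above 10; inconclusive means replicate mean below 10 yet half the replicates above 10; inactive means over half of replicates below 10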
Beta cell apopt = blocks beta cell apoptosis | INS-1E cytokine-induced death, ATP luminescence, 48 h; percent of positive-control rescue, neutral wells zero | protection from apoptosis, % (test concentration not listed) | 300,000 tested, 0.8% active;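 active means Every replicate reaches about 75%, or at least half do and their mean reaches it too, limit read from the data; inconclusive means At least half of replicates reach the limit but their mean does not; inactive means Under half of replicates reach the limit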;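 further: 0% = cytokine-treated negative control wells and 100% = positive control rescue; higher means more ATP so stronger rescue from cytokine killing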
NTR1 ag = agonists of human neurotensin receptor NTR1; P30989; NTR1-U2OS beta-arrestin-GFP spot imaging, agonist mode; activation, % at 20 µM; 330,000 tested, 0.17% active; AID 493036;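 active means activation at or above 40% of the spot to cytoplasm intensity ratio, with at least 20 cells analyzed; inconclusive means wells under 20 cells, flagged as cytotoxic or low count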;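 further: 0% = DMSO without peptide and 100% = 100 nM NTR1 peptide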
Target sequence (P30989 whole entry, looked up): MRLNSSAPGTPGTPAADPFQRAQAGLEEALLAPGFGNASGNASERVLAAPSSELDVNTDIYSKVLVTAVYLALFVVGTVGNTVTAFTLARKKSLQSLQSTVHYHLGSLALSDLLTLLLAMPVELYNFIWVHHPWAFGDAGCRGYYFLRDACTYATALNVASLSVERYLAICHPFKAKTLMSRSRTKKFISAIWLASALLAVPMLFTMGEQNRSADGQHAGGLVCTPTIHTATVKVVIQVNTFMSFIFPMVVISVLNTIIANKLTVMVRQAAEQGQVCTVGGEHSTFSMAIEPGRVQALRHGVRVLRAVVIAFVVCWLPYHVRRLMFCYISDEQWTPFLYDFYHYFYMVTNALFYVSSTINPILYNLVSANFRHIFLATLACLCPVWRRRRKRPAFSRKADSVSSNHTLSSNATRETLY
Jurkat NFkB inh = lowers PMA/ionomycin-induced NF-kB signal in Jurkat cells; PMA/ionomycin-induced NF-kB luciferase reporter, luminescence; inhibition, % at 4 µM; 330,000 tested, 0.53% active; AID 435003; in the data active means inhibition above about 50%
Mdm2 MdmX conf = confirmation of human Mdm2/MdmX interaction inhibitors; Mdm2-MdmX binding, luminescent assay; inhibition, % at 8 µM; 10,000 tested, 55% active; AID 489028; shares compounds with Mdm2-MdmX inh; in the data active means inhibition above about 40%
FLuc counter = inhibits full-length luciferase, flagging false Mdm2/MdmX hits | shares compounds with Mdm2-MdmX inh | SaOS-2 full-length luciferase counterscreen, luminescence | inhibition, % at 8 µM | 6,200 tested, 77% active;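 active means mean inhibition at 8 µM reaching about 37%, which flags the compound as non-specific, limit read from the data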;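 further: p53-null SaOS-2 cells with luciferase driven by a doxycycline-inducible promoter; compound on cells about two nights before reading with doxycycline added after day one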
* = called active by the depositor.

How did CC(C)(C)NC(=O)C(c1ccc(Cl)cc1)N(Cc1ccco1)C(=O)CCl (centres undefined) do in these assays?
Mdm2-MdmX inh: 37; 697 NFkB inh: 5; Bfl-1 A1 inh: 1; Beta cell apopt: 4; NTR1 ag: 1; Jurkat NFkB inh: -1

What do the screens show for `CC(=O)[C@@]1(O)CC[C@H]2[C@@H]3CCC4=CC(=O)CC[C@]4(C)[C@H]3CC[C@@]21C`?
Mdm2-MdmX inh: -18; 697 NFkB inh: -20; Bfl-1 A1 inh: 0; NTR1 ag: 0; Jurkat NFkB inh: 0

How did O=C(Nc1cccnc1)C1CCN(S(=O)(=O)c2ccc(Cl)cc2)CC1 do in these assays?
Mdm2-MdmX inh: 7; 697 NFkB inh: -9; Bfl-1 A1 inh: 1; Beta cell apopt: -3; NTR1 ag: 0; Jurkat NFkB inh: 1

How did CC1CCCC(NC(=O)CSc2ccc(F)cc2)C1C (centres undefined) do in these assays?
Mdm2-MdmX inh: 25; 697 NFkB inh: 9; Bfl-1 A1 inh: -1; Beta cell apopt: 3; NTR1 ag: 0; Jurkat NFkB inh: -8

How did CC(C)(C)OC(=O)NCCCC[C@H](NC(=O)c1[nH]cnc1C(=O)N[C@@H](Cc1ccccc1)C(=O)OC(C)(C)C)C(=O)OC(C)(C)C do in these assays?
Mdm2-MdmX inh: 62*; 697 NFkB inh: 2; Bfl-1 A1 inh: 0; Beta cell apopt: 50; NTR1 ag: 24; Jurkat NFkB inh: 30; Mdm2 MdmX conf: 10

What do the screens show for `O=C(/C=C/c1ccncc1)c1ccc2c(c1)OCCO2`?
Mdm2-MdmX inh: 43; 697 NFkB inh: 3; Bfl-1 A1 inh: 0; Beta cell apopt: 23; NTR1 ag: 7; Jurkat NFkB inh: 3

How did CN(C)CCN(C(=O)/C=C/c1cccs1)c1nc2ccc(F)cc2s1 do in these assays?
Mdm2-MdmX inh: 59*; 697 NFkB inh: -18; Bfl-1 A1 inh: 0; Beta cell apopt: -2; NTR1 ag: 1; Jurkat NFkB inh: -8; Mdm2 MdmX conf: 43*; FLuc counter: 56*

Results for O=C1/C(=N\S(=O)(=O)c2cccs2)C([n+]2ccc(CCCc3ccccc3)cc2)=C([O-])c2ccccc21 ?
Mdm2-MdmX inh: 83*; 697 NFkB inh: -5; Bfl-1 A1 inh: -1; Beta cell apopt: 104*; NTR1 ag: 16; Jurkat NFkB inh: 28; Mdm2 MdmX conf: 52*; FLuc counter: 41*

How did Cc1cccc(C)c1OCc1cc(C(=O)NCC2CC2)no1 do in these assays?
Mdm2-MdmX inh: 42; 697 NFkB inh: -7; Bfl-1 A1 inh: 0; Beta cell apopt: -8; NTR1 ag: -1; Jurkat NFkB inh: 2

What do the screens show for `O=C(NC(c1ccccc1)c1cc(Cl)c2cccnc2c1O)c1cccnc1` (centres undefined)?
Mdm2-MdmX inh: 83*; 697 NFkB inh: -12; Bfl-1 A1 inh: 0; Beta cell apopt: 81*; NTR1 ag: 1; Jurkat NFkB inh: 20; Mdm2 MdmX conf: 89*; FLuc counter: 10

What do the screens show for `OC(CNCCc1ccc(C(F)(F)F)cc1)COC(c1ccccc1)c1ccccc1` (centres undefined)?
Mdm2-MdmX inh: 87*; 697 NFkB inh: 0; Bfl-1 A1 inh: 2; Beta cell apopt: 23; NTR1 ag: 66*; Jurkat NFkB inh: -12; Mdm2 MdmX conf: 42*; FLuc counter: 56*

Results for OCCN1CCN(CCCN2c3ccccc3Sc3ccc(Cl)cc32)CC1 ?
Mdm2-MdmX inh: 46; 697 NFkB inh: 3; Bfl-1 A1 inh: 1; Beta cell apopt: 4; NTR1 ag: 4; Jurkat NFkB inh: 3

What do the screens show for `CC1CCN(C(=O)CCN2C(=O)/C(=C/c3cccs3)SC2=S)CC1`?
Mdm2-MdmX inh: 83*; 697 NFkB inh: 12; Bfl-1 A1 inh: 0; Beta cell apopt: -12; NTR1 ag: 4; Jurkat NFkB inh: 7; Mdm2 MdmX conf: 46*; FLuc counter: 20

How did Cc1cc(Nc2nc3ccccc3nc2Cl)n(-c2ccccc2)n1 do in these assays?
Mdm2-MdmX inh: 64*; 697 NFkB inh: 12; Bfl-1 A1 inh: 0; Beta cell apopt: -14; NTR1 ag: 3; Jurkat NFkB inh: -1; Mdm2 MdmX conf: 59*; FLuc counter: 41*

How did CSc1c(CC(=O)Nc2ccc(F)cc2)n(Cc2ccccc2)c2ccccc12 do in these assays?
Mdm2-MdmX inh: 86*; 697 NFkB inh: 14; Bfl-1 A1 inh: 1; Beta cell apopt: 4; NTR1 ag: 0; Jurkat NFkB inh: 9; Mdm2 MdmX conf: 18

How did COC(=O)c1ccc(CN2CCCC(CO)(Cc3ccc(F)cc3F)C2)cc1 (centres undefined) do in these assays?
Mdm2-MdmX inh: 12; 697 NFkB inh: -35; Bfl-1 A1 inh: -1; Beta cell apopt: -1; NTR1 ag: -1; Jurkat NFkB inh: -6

Results for CCOC(=O)N1CCC(NC(=O)c2ccc3c(c2)N(CC)CCS3)CC1 ?
Mdm2-MdmX inh: 19; 697 NFkB inh: -13; Bfl-1 A1 inh: 1; Beta cell apopt: -4; NTR1 ag: -1; Jurkat NFkB inh: 7

Results for COC(=O)[C@@]1(C)[C@H]2C(=O)N(Cc3ccccc3)C(=O)[C@H]2[C@H]2CN=C(SCc3ccc(Cl)cc3)N21 ?
Mdm2-MdmX inh: 97*; 697 NFkB inh: -15; NTR1 ag: 6; Mdm2 MdmX conf: 100*; FLuc counter: 56*

How did Cc1cc(C)c(S(=O)(=O)Nc2ccc3c(c2)CCC3)c(C)c1 do in these assays?
Mdm2-MdmX inh: 39; 697 NFkB inh: -14; Bfl-1 A1 inh: -1; Beta cell apopt: 6; NTR1 ag: 23; Jurkat NFkB inh: 17

What do the screens show for `CC[C@]1(c2ccccc2OC)ON(c2ccccc2C(F)(F)F)C1=O`?
Mdm2-MdmX inh: 90*; 697 NFkB inh: 2; Bfl-1 A1 inh: 2; Beta cell apopt: 87*; NTR1 ag: 19; Jurkat NFkB inh: 0; Mdm2 MdmX conf: 84*; FLuc counter: 35

How did Cc1ccc(O)c(C(=O)c2cc(C#N)c(=O)n(-c3nccs3)c2)c1 do in these assays?
Mdm2-MdmX inh: 55*; 697 NFkB inh: 5; Bfl-1 A1 inh: 0; Beta cell apopt: -7; NTR1 ag: -1; Jurkat NFkB inh: 5; Mdm2 MdmX conf: 32

What do the screens show for `CC1CCC/C=C/C(=O)c2c(O)cc(O)cc2CC(=O)O1` (centres undefined)?
Mdm2-MdmX inh: 100*; 697 NFkB inh: -106; Bfl-1 A1 inh: 0; Beta cell apopt: 23; NTR1 ag: 32; Jurkat NFkB inh: 18; Mdm2 MdmX conf: 98*; FLuc counter: 56*

What do the screens show for `O=C1c2cccc3cccc(c23)C(=O)N1CCN1CCN(CC(O)COc2ccc3ccccc3c2)CC1` (centres undefined)?
Mdm2-MdmX inh: 67*; 697 NFkB inh: -20; Bfl-1 A1 inh: 0; Beta cell apopt: 47; NTR1 ag: 13; Jurkat NFkB inh: -2; Mdm2 MdmX conf: 27

High-throughput results as filed in PubChem BioAssay.
